Consider nine compounds from article PMC5540273 (PLoS ONE, 2017).

Some test systems named below: CLK2; CLK3; CLK4; CSF1R-autoinhibited; CSF1R; CSK; CSNK1A1L; CSNK1A1; CSNK1D; CSNK1E; CSNK1G1; CSNK1G2; CSNK1G3; CSNK2A1; CSNK2A2; DAPK1; DAPK2; DAPK3.
What all share (conditions): concentration: 1 μM,replicates: in singlicate; n = 1
The subject of another experiment is T1, CTK.
T1 construct: gene MATK

The next experiment relates to T2, DCAMKL1.
T2 construct: gene DCLK1
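Also: KINOMEscan kinase panel screen.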

Turning to `O=C(NCCNc1ccnc(NCc2ccc(F)cc2)n1)c1cc2ccccc2s1` [GSK1379944], the “%Inh” value in the experiment with CLK2 is on record as 0%; with CLK3, 19%; with CLK4, 22%; in the experiment with CSF1R-autoinhibited it was 0%; with CSF1R, 9%; with CSK, 68%. Further, the “%Inh” value with CSNK1A1L is listed as 25%; in the experiment on CSNK1A1, 0%; in the experiment on CSNK1D, 72%; in the experiment with CSNK1E it was 26%; with CSNK1G1, 32%; with CSNK1G2, 98.8%. In addition, the “%Inh” value in the experiment with CSNK1G3 worked out at 9%; with CSNK2A1 it was 0%; with CSNK2A2, 66%; with CTK, 0%; in the experiment on DAPK1 it was 0%; in the experiment on DAPK2, 0%. In addition, the “%Inh” value in the experiment with DAPK3 is 81%; in the experiment on DCAMKL1 it was 1%.
For `CC(C)N1C(=O)Cc2cc(Nc3ncc(C(F)(F)F)c(NCc4cccc(S(C)(=O)=O)c4)n3)ccc21`, the “%Inh” value in the experiment on CLK2 is on record as 34%; in the experiment with CLK3, 0%; in the experiment on CLK4 it was 38%; in the experiment on CSF1R-autoinhibited, 0%; in the experiment on CSF1R, 8%; with CSK, 14%. In addition, the “%Inh” value was determined as 2% with CSNK1A1L; 0% in the experiment on CSNK1A1; 0% in the experiment with CSNK1D; 0% with CSNK1E; 0% in the experiment on CSNK1G1; 19% in the experiment with CSNK1G2. Also, the “%Inh” value was determined as 0% in the experiment with CSNK1G3; 55% in the experiment with CSNK2A1; 82% with CSNK2A2; 64% with CTK; 22% with DAPK1; 20% with DAPK2. The “%Inh” value is recorded as 20% in the experiment on DAPK3 and 30% with DCAMKL1.
`CCN(CC)CCCCNc1ncc2cc(-c3c(Cl)cccc3Cl)c(NC(=O)NC(C)(C)C)nc2n1`: the “%Inh” value in the experiment with CLK2 was 0%; in the experiment on CLK3, 0%; in the experiment on CLK4, 0%; in the experiment on CSF1R-autoinhibited it was 85%; with CSF1R, 99.2%; in the experiment on CSK, 90.5%. Moreover, the “%Inh” value in the experiment on CSNK1A1L stood at 0%; with CSNK1A1, 30%; with CSNK1D it was 14%; in the experiment on CSNK1E, 61%; in the experiment on CSNK1G1 it was 10%; in the experiment with CSNK1G2 it was 0%. Also, the “%Inh” value worked out at 0% in the experiment on CSNK1G3; 1% in the experiment with CSNK2A1; 12% in the experiment on CSNK2A2; 15% with CTK; 0% in the experiment on DAPK1; 0% in the experiment with DAPK2. Also, the “%Inh” value with DAPK3 stood at 0%; in the experiment on DCAMKL1, 11%.
`C[C@H]1Oc2cc(cnc2N)-c2c(nn(C)c2C#N)CN(C)C(=O)c2ccc(F)cc21`: the “%Inh” value with CLK2 amounted to 4%; in the experiment on CLK3, 0%; in the experiment on CLK4, 22%; with CSF1R-autoinhibited it was 0%; in the experiment with CSF1R, 15%; in the experiment with CSK it was 0%. For the same compound, the “%Inh” value in the experiment on CSNK1A1L worked out at 20%; in the experiment on CSNK1A1, 0%; with CSNK1D, 35%; in the experiment on CSNK1E it was 0%; in the experiment on CSNK1G1, 0%; in the experiment on CSNK1G2, 27%. The “%Inh” value with CSNK1G3 is recorded as 10%; in the experiment with CSNK2A1 it was 0%; in the experiment on CSNK2A2, 0%; in the experiment with CTK, 0%; with DAPK1, 0%; with DAPK2, 83%. For the same compound, the “%Inh” value in the experiment on DAPK3 stood at 16%; in the experiment on DCAMKL1 it was 88%.
As to `Cc1n[nH]c2ccc(-c3cc(OC[C@@H](N)Cc4ccccc4)cnc3-c3ccoc3)cc12.O=C(O)C(F)(F)F.O=C(O)C(F)(F)F` [GSK507358], the “%Inh” value in the experiment on CLK2 is given as 54%; in the experiment with CLK3 it was 23%; in the experiment with CLK4, 60%; in the experiment on CSF1R-autoinhibited, 0%; with CSF1R it was 17%; in the experiment with CSK, 0%. The “%Inh” value with CSNK1A1L worked out at 94.4%; with CSNK1D it was 98%; in the experiment on CSNK1E, 99.9%; in the experiment on CSNK1G1 it was 71%; in the experiment with CSNK1G2, 90.6%; in the experiment on CSNK1G3, 91.7%. Besides, the “%Inh” value with CSNK2A1 is 10%; in the experiment with CSNK2A2, 8%; in the experiment with CTK, 0%; in the experiment with DAPK1 it was 0%; with DAPK2, 0%; in the experiment with DAPK3, 13%. The “%Inh” value in the experiment with DCAMKL1 is on record as 0%.
Regarding `Cl.Cl.Nc1nc(-c2ccc3c(N)n[nH]c3c2)cc(N2CCCC(NC(=O)c3ccccc3)C2)n1` (centres unmarked) [GSK2286775], the “%Inh” value is on record as 15% in the experiment on CLK2; 14% in the experiment on CLK3; 0% in the experiment on CLK4; 0% with CSF1R-autoinhibited; 15% in the experiment with CSF1R; 5% with CSK. Also, the “%Inh” value in the experiment with CSNK1A1L came to 4%; in the experiment on CSNK1A1, 0%; in the experiment on CSNK1D, 0%; in the experiment on CSNK1E, 24%; in the experiment on CSNK1G1 it was 0%; in the experiment on CSNK1G2, 0%. In addition, the “%Inh” value worked out at 21% in the experiment on CSNK1G3; 0% in the experiment on CSNK2A1; 6% in the experiment on CSNK2A2; 6% in the experiment on CTK; 28% in the experiment with DAPK1; 0% with DAPK2. The results for the “%Inh” value in the experiment with DAPK3 and with DCAMKL1 were 13% and 15%, respectively.
`Cc1cc(C(=O)Nc2ccc(Oc3ccc4nc(NC(=O)C5CC5)cn4n3)cc2)nn1-c1ccccc1`: the “%Inh” value in the experiment on CLK2 was found to be 1%; with CLK3, 0%; in the experiment with CLK4, 0%; in the experiment on CSF1R-autoinhibited, 0%; in the experiment with CSF1R, 100%; in the experiment with CSK, 15%. The “%Inh” value in the experiment on CSNK1A1L is on record as 0%; in the experiment on CSNK1A1, 43%; in the experiment with CSNK1D, 0%; in the experiment with CSNK1E it was 1%; with CSNK1G1 it was 6%; with CSNK1G2, 0%. The “%Inh” value in the experiment with CSNK1G3, with CSNK2A1, in the experiment with CSNK2A2, with CTK, with DAPK1 and with DAPK2 was 0% throughout. Further, the results for the “%Inh” value in the experiment on DAPK3 and in the experiment with DCAMKL1 were 10% and 12%, respectively.
As for `Cl.Cl.NC[C@H](Cc1ccc(C(F)(F)F)cc1)NC(=O)c1cc(Br)c(-c2ccnc3[nH]ccc23)s1` [GSK1487252], the “%Inh” value in the experiment with CLK2 was found to be 39%; with CLK3 it was 22%; with CLK4, 57%; in the experiment on CSF1R-autoinhibited it was 3%; with CSF1R, 0%; in the experiment on CSK it was 0%. In addition, the “%Inh” value with CSNK1A1L was determined as 16%; in the experiment with CSNK1A1, 27%; in the experiment with CSNK1D, 55%; in the experiment on CSNK1E it was 54%; in the experiment with CSNK1G1 it was 0%; with CSNK1G2, 8%. Besides, the “%Inh” value turned out to be 24% in the experiment on CSNK1G3; 0% in the experiment on CSNK2A1; 14% in the experiment with CSNK2A2; 0% in the experiment with CTK; 0% in the experiment with DAPK1; 0% in the experiment on DAPK2. Moreover, the “%Inh” value with DAPK3 came out at 6%; in the experiment on DCAMKL1, 17%.
Turning to `CCN(CC)CCOc1ccc(Nc2ncc3cc(-c4c(Cl)cccc4Cl)c(=O)n(C)c3n2)cc1` [SB-601273], the “%Inh” value worked out at 10% with CLK2; 0% in the experiment on CLK3; 0% in the experiment with CLK4; 100% in the experiment on CSF1R-autoinhibited; 99.9% with CSF1R; 98.4% with CSK. In addition, the “%Inh” value in the experiment on CSNK1A1L stood at 3%; in the experiment on CSNK1A1, 13%; in the experiment with CSNK1D, 39%; with CSNK1E, 60%; with CSNK1G1 it was 38%; in the experiment with CSNK1G2, 0%. For the same compound, the “%Inh” value was 12% in the experiment on CSNK1G3; 6% with CSNK2A1; 9% in the experiment on CSNK2A2; 27% with CTK; 12% with DAPK1; 0% with DAPK2. In addition, the “%Inh” value with DAPK3 stood at 10%; in the experiment on DCAMKL1, 24%.
